Hits are enriched below; roughly 1.3% of the tested compounds scored in any of these assays.
MCL1 BIM primary = inhibitors of MCL1 binding to BIM-BH3, primary screen, biochemical, fluorescence polarization; AID 2057, 2009; actives 0.68% (n = 320,000); GST-MCL1 / FITC-Bim-BH3 fluorescence polarization; inhibition, % at 10.9 µM; Induced myeloid leukemia cell differentiation protein Mcl-1 (Homo sapiens), Q07820;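 active means inhibition above the mean inhibition of all tested compounds plus 3 SD, set per campaign, cut at about 40% in these data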;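 further: higher means more loss of mP so more displacement of Bim peptide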
MEX-5 binding = MEX-5 zinc finger RNA-binding disruptors – biochemical, C. elegans, fluorescence polarization, MLPCN library, primary screen | Zinc finger protein mex-5 (Caenorhabditis elegans), Q9XUB2 | activity score (negative = inhibition of binding), % at 10 µM | actives 0.38% (n = 300,000) | MEX-5/FITC-TCR2 RNA binding; stronger effect = lower value | AID 1832, 2009;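 active means inhibition past about -25% in most replicates, and total fluorescence under double the plate's negative control median, limit read from the data; inconclusive means replicates evenly split on the limit, or fluorescence at least double controls; inactive means too little inhibition in most replicates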
Target sequence (Q9XUB2 whole entry, looked up): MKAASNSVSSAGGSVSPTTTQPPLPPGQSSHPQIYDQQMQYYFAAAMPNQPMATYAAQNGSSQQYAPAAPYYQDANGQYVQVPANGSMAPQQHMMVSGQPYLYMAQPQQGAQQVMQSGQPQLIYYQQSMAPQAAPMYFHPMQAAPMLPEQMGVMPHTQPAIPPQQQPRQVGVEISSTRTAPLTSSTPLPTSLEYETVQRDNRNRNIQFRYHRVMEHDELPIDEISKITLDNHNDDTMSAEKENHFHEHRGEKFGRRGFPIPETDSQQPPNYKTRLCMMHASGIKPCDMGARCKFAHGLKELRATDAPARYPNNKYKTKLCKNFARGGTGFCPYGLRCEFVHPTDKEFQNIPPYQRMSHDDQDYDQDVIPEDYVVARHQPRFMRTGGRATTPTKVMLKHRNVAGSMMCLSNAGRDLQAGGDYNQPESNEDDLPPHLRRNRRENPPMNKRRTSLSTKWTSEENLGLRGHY
GLD-1 RNA inh = GLD-1/TGE RNA complex disruptors, primary screen, biochemical, fluorescence polarization | Female germline-specific tumor suppressor gld-1 (Caenorhabditis elegans), Q17339 | purified GLD-1 + fluorescein TGE RNA | inhibition, % at 5.96 µM | actives 0.44% (n = 320,000);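 active means percent inhibition above a per-plate cutoff, the plate mean of test compounds plus 3 SD, cut at about 30% in these data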
Bcl-xL primary = inhibitors of human Bcl-xL, primary screen, biochemical, fluorescence polarization, HTS; GST-Bcl-xL / FITC-Bim BH3 peptide fluorescence polarization; inhibition, % at 10.9 µM; actives 0.7% (n = 320,000); AID 2129, 2009;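 active means inhibition above the mean of all tested compounds plus 3 SD, cutoff set per campaign, cut at about 30% in these data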;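 further: inhibitors lower millipolarization by displacing the labeled peptide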
EBV gp42 inh = Epstein-Barr virus gp42 inhibitors, primary screen, biochemical, uHTS, fluorescence polarization; AID 1085, 2008; inhibition, % (tested at 21.74 µM); Glycoprotein 42 (Epstein-Barr virus (strain AG876)), Q1HVG2; actives 0.42% (n = 220,000); Fluorescence polarization binding assay, mP read-out; in the data active means inhibition above about 50%
Target sequence (Q1HVG2 whole entry, looked up): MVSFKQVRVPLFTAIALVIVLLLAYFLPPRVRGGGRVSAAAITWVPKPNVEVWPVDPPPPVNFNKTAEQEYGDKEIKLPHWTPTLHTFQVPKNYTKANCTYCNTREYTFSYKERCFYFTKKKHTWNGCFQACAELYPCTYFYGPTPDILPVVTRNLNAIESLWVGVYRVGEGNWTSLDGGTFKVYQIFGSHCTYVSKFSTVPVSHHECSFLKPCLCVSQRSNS
BCLXL inh confirm = Bcl-xL inhibitors blocking Bim BH3 binding, confirmation, counter-screen for MCL1 inhibitor project, biochemical, fluorescence polarization; shares compounds with MCL1 BIM primary; GST-Bcl-xL / FITC-Bim BH3 peptide FP binding; inhibition, % at 10.9 µM; actives 54% (n = 1,700); AID 2166, 2009;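 active means inhibition above a cutoff equal to the mean inhibition of all tested compounds plus 3 SD, cut at about 30% in these data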
MCL1 BIM confirm = inhibitors of MCL1 binding to BIM-BH3, confirmation, biochemical, fluorescence polarization, triplicate. shares compounds with MCL1 BIM primary. GST-MCL1 / FITC-Bim-BH3 fluorescence polarization. inhibition, % at 10.9 µM. actives 61% (n = 1,700);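 active means inhibition above the average of all tested compounds plus 3 SD, cut at about 40% in these data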
Large screens that a line does not name were inactive (follow-up assays come after a bar, where shown).

Cc1nc2ccccc2n2c(O)c(CC(=O)O)cc12	MCL1 BIM primary active, MEX-5 binding inconclusive, GLD-1 RNA inh 136.6, Bcl-xL primary active, EBV gp42 inh 129.1 | BCLXL inh confirm 189.5 | MCL1 BIM confirm active
CCOC(=O)COn1c(=O)c(-c2ccc(F)cc2)[n+]([O-])c2ccccc21	none (no result: MCL1 BIM primary, GLD-1 RNA inh, Bcl-xL primary, EBV gp42 inh)
COc1ccc(C(=O)OCC(N)=O)cc1[N+](=O)[O-]	none
CCc1cccc(C)c1NC(=O)c1ccccc1	none
Cc1ccc2nc(-c3ccc(-c4cccc(Cl)c4)cc3)c(NCc3ccccc3)n2c1	MCL1 BIM primary 78, Bcl-xL primary 50 (no result: EBV gp42 inh) | BCLXL inh confirm inactive | MCL1 BIM confirm inactive
N#Cc1sc2nc(-c3ccccc3)cc(-c3ccco3)c2c1N	none
NC(=O)c1c(NC(=O)C2CCCO2)sc2c1CCCCC2 (centres undefined)	MCL1 BIM primary 42.6, Bcl-xL primary 33.0 | BCLXL inh confirm inactive | MCL1 BIM confirm inactive
O=C(NCc1ccc(Cl)cc1)C1CC(O)CN1S(=O)(=O)c1ccc(Cl)cc1 (centres undefined)	none (no result: EBV gp42 inh)
CN(c1ncc(C(F)(F)F)cc1Cl)N1C(=O)c2cccc(N)c2C1=O	MCL1 BIM primary 62.0, GLD-1 RNA inh 84.2, Bcl-xL primary 58.7, EBV gp42 inh 57.3 | BCLXL inh confirm 47.4 | MCL1 BIM confirm 65.6
COc1cc2c(c(OC)c1O)C(=O)CO2	none
CCN(CC)c1nc2ccccc2nc1C(C#N)C(=O)NCCCOC (centres undefined)	none
O=C1c2cccc3c([N+](=O)[O-])ccc(c23)C(=O)N1O	MCL1 BIM primary 48, Bcl-xL primary 57 (no result: EBV gp42 inh) | BCLXL inh confirm 43 | MCL1 BIM confirm 58
COc1ccccc1N(CC(=O)NC1CCCC1)C(=O)c1csnn1	MCL1 BIM primary 69 | BCLXL inh confirm inactive | MCL1 BIM confirm inactive
COc1cccc2c(=O)c3cccc(N)c3[nH]c12	MCL1 BIM primary 86.9, Bcl-xL primary 62.6 | BCLXL inh confirm 44.0 | MCL1 BIM confirm 42.1
O=C(CN(C(=O)CCC(=O)Nc1ccccn1)c1ccc(F)cc1)NCc1ccc(F)cc1	none (no result: EBV gp42 inh)
O=C(CN1C(=O)/C(=C\c2ccco2)SC1=S)Nc1ccc(O)cc1C(=O)O	MCL1 BIM primary 76, Bcl-xL primary 46 (no result: EBV gp42 inh) | BCLXL inh confirm inactive | MCL1 BIM confirm inactive
Cc1oc2c(O)c(O)ccc2c(=O)c1-c1ccc(Cl)cc1	MCL1 BIM primary 43 (no result: EBV gp42 inh) | BCLXL inh confirm 58 | MCL1 BIM confirm 81
O=C(NCc1ccc2[nH]c3c(c2c1)CCCC3)c1ccc(S(=O)(=O)N2CCOCC2)cc1	none
O=C(CNc1cccc2ccccc12)N/N=C/c1ccc(C(=O)O)cc1	MCL1 BIM primary 68 | BCLXL inh confirm inactive | MCL1 BIM confirm 52
CC(=O)O[C@@H]1[C@@H](OC(C)=O)[C@H](n2ccc3cc([N+](=O)[O-])ccc32)OC[C@@H]1OC(C)=O	none
COc1cc(-c2nc(-c3ccccn3)no2)cc(OC)c1OC	MCL1 BIM primary 41 | BCLXL inh confirm inactive | MCL1 BIM confirm inactive
CCOc1cc(C2C(C#N)=C(N)OC(C)=C2C(C)=O)c(Br)c(Br)c1OC(C)C (centres undefined)	none
COc1ccc(S(=O)(=O)c2c(N)n(Cc3ccco3)c3nc4ccccc4nc23)cc1	MCL1 BIM primary 105, GLD-1 RNA inh 117, Bcl-xL primary 101, EBV gp42 inh 50 | BCLXL inh confirm inactive | MCL1 BIM confirm inactive
O=C(Nc1ncccc1O)c1cccc(S(=O)(=O)N2CCc3ccccc32)c1	none
Cc1nn(C)c2c(=O)c(=O)c2n(C)[nH]1	none
O=C(O)CN1C(=O)/C(=C\C(Br)=C\c2ccccc2)SC1=S	MCL1 BIM primary 43 (no result: EBV gp42 inh) | BCLXL inh confirm 33 | MCL1 BIM confirm 47
Cc1c(N=C2N=C(NC(=O)NC(C)(C)C)c3ccccc32)c(=O)n(-c2ccccc2)n1C	none
CC(C)Sc1nc2ccccc2c(=O)[nH]1	none
O=S(=O)(c1cccs1)N1CN(Cc2ccco2)c2nc3ccccc3nc21	MCL1 BIM primary 172, GLD-1 RNA inh 140, Bcl-xL primary 156 | BCLXL inh confirm inactive | MCL1 BIM confirm inactive
Cc1ccc2[nH]c3c(c2c1)CN(C(=O)CN1CCN(c2ccccn2)CC1)CC3	MCL1 BIM primary 58.1, GLD-1 RNA inh 37.7, Bcl-xL primary 65.6 | BCLXL inh confirm inactive | MCL1 BIM confirm inactive
COC(=O)C1=C(C)N(C)C(=O)NC1c1cc2c(cc1[N+](=O)[O-])OCO2 (centres undefined)	MCL1 BIM primary 54, Bcl-xL primary 59 | BCLXL inh confirm 44 | MCL1 BIM confirm 40
COCCCNC(=O)/C(C#N)=C/c1c(N2CCN(c3cccc(Cl)c3)CC2)nc2c(C)cccn2c1=O	none (no result: EBV gp42 inh)
O=C(c1cccn2c(=O)c3ccccc3nc12)N1CCN(c2ccccn2)CC1	none
Cc1c(Cl)cccc1NS(=O)(=O)c1ccc2c(c1)C1C=CCC1C(c1ccc(C(=O)O)cc1)N2 (centres undefined)	MCL1 BIM primary 61, Bcl-xL primary 39, EBV gp42 inh 79 (no result: MEX-5 binding) | BCLXL inh confirm inactive | MCL1 BIM confirm 74
Oc1cccc(O)c1O	MCL1 BIM primary 63 (no result: MEX-5 binding, EBV gp42 inh) | BCLXL inh confirm inactive | MCL1 BIM confirm 42
COc1cccc(-c2nc(CS(=O)CC(=O)NC3CCCCC3)c(C)o2)c1 (centres undefined)	none (no result: EBV gp42 inh)
CN(C)c1cc[n+](CC(=O)c2ccc(-c3ccccc3)cc2)cc1	none
N#Cc1ccccc1NC(=O)CSc1n[nH]c(=O)n1C1CC1	none (no result: MCL1 BIM primary, MEX-5 binding, Bcl-xL primary, EBV gp42 inh)
COc1ccc(-c2nc(-c3ccccc3)nc(N3CCN(C)CC3)c2C#N)cc1	none
O=C(Nc1nccs1)c1ccc2c(=O)n3c(nc2c1)CCCCC3	none
CC1CCN(c2ccc3c(c2)S(=O)(=O)c2cccc(C(=O)NCc4cccc(F)c4)c2C3=O)CC1	MCL1 BIM primary 68, GLD-1 RNA inh 162 (no result: MEX-5 binding, EBV gp42 inh) | BCLXL inh confirm inactive | MCL1 BIM confirm inactive
Cc1c(-c2ccc(O)cc2)nc2nc(-c3ccccc3)c(-c3ccccc3)nn12	MCL1 BIM primary 112, Bcl-xL primary 118 | BCLXL inh confirm 44 | MCL1 BIM confirm 54
O=C(/C=C/c1ccncc1)c1cc(Cl)ccc1O	none
Cc1c(N)cccc1[N+](=O)[O-]	none (no result: MEX-5 binding, EBV gp42 inh)
